Reference: PubChem BioAssay AID1159580 (chemical genetic matrix, 2015)
The whole screen tested about 5,500 compounds, of which about 2,000 (36%) were called active. Inconclusive results (about 18%) are left out. No stated cut-off is given here; in the data, active means normalized growth mostly below about 0.91 (no sharp cut-off); inconclusive means no clear call, values can overlap the other calls; inactive means mostly above about 0.92. The list shows a part of the results.

Assay: chemical genetic growth profiling, strain panel (AID 1159580);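 further: tested at 20 µM; growth read once vehicle control cultures reached saturation at 30 °C; 1 = growth at the plate median or of vehicle wells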
Conditions: growth OD

Measured: normalized growth

CC[C@H]1OC(=O)[C@H](C)[C@@H](O[C@H]2C[C@@](C)(OC)[C@@H](O)[C@H](C)O2)[C@H](C)[C@@H](O[C@@H]2O[C@H](C)C[C@H](N(C)C)[C@H]2O)[C@](C)(O)C[C@@H](C)/C(=N/OCOCCOC)[C@H](C)[C@@H](O)[C@]1(C)O
inactive: S. cerevisiae deletion strains, locus YJR075W, strain HOC1, stronger effect = lower value 0.989 | S. cerevisiae deletion strains, locus YKL009W, strain mrt4, stronger effect = lower value 1.01 | S. cerevisiae deletion strains, locus YKL068W, stronger effect = lower value 1 | S. cerevisiae deletion strains, locus YKL085W, strain MDH1 (second series), stronger effect = lower value 1 | S. cerevisiae deletion strains, locus YKL085W, strain MDH1, stronger effect = lower value 1 | S. cerevisiae deletion strains, locus YKL160W, strain elf1, stronger effect = lower value 1.02 | S. cerevisiae deletion strains, locus YKL190W, strain CNB1, stronger effect = lower value 1 | S. cerevisiae deletion strains, locus YKR001C, strain vps1, stronger effect = lower value 1.01 | S. cerevisiae deletion strains, locus YKR026C, strain gcn3, stronger effect = lower value 1 | S. cerevisiae deletion strains, locus YKR091W, strain srl3, stronger effect = lower value 1 | S. cerevisiae deletion strains, locus YLL001W, strain dnm1, stronger effect = lower value 1.02 | S. cerevisiae deletion strains, locus YLL026W, stronger effect = lower value 1.01 | S. cerevisiae deletion strains, locus YLL041C, strain sdh2, stronger effect = lower value 1.01 | S. cerevisiae deletion strains, locus YLR027C, strain aat2, stronger effect = lower value 1.01 | S. cerevisiae deletion strains, locus YLR039C, strain RIC1, stronger effect = lower value 0.968 | S. cerevisiae deletion strains, locus YLR058C, strain SHM2, stronger effect = lower value 0.998 | S. cerevisiae deletion strains, locus YLR102C, strain apc9, stronger effect = lower value 0.989 | S. cerevisiae deletion strains, locus YLR113W, strain HOG1, stronger effect = lower value 0.967 | S. cerevisiae deletion strains, locus YLR221C, strain rsa3, stronger effect = lower value 1.01 | S. cerevisiae deletion strains, locus YLR258W, strain gsy2, stronger effect = lower value 1.02 | S. cerevisiae deletion strains, locus YLR262C, strain YPT6 (second series), stronger effect = lower value 0.989 | S. cerevisiae deletion strains, locus YLR262C, strain YPT6, stronger effect = lower value 0.997 | S. cerevisiae deletion strains, locus YLR268W, strain sec22, stronger effect = lower value 1.03 | S. cerevisiae deletion strains, locus YLR320W, strain mms22, stronger effect = lower value 0.993 | S. cerevisiae deletion strains, locus YLR330W, strain CHS5, stronger effect = lower value 1.01 | S. cerevisiae deletion strains, locus YLR342W, strain FKS1 (second series), stronger effect = lower value 1.01 | S. cerevisiae deletion strains, locus YLR342W, strain FKS1, stronger effect = lower value 1.02 | S. cerevisiae deletion strains, locus YLR357W, strain rsc2, stronger effect = lower value 1.05 | S. cerevisiae deletion strains, locus YLR370C, strain arc18, stronger effect = lower value 1.01 | S. cerevisiae deletion strains, locus YLR371W, strain rom2, stronger effect = lower value 0.972 | S. cerevisiae deletion strains, locus YLR418C, strain cdc73, stronger effect = lower value 1.03 | S. cerevisiae deletion strains, locus YML016C, strain PPZ1, stronger effect = lower value 1.01 | S. cerevisiae deletion strains, locus YML032C, strain rad52, stronger effect = lower value 1.01 | S. cerevisiae deletion strains, locus YML120C, strain ndi1, stronger effect = lower value 1.01 | S. cerevisiae deletion strains, locus YML124C, strain tub3, stronger effect = lower value 0.999 | S. cerevisiae deletion strains, locus YMR058W, strain fet3, stronger effect = lower value 1.01 | S. cerevisiae deletion strains, locus YMR078C, strain ctf18, stronger effect = lower value 1.01 | S. cerevisiae deletion strains, locus YMR125W, strain sto1, stronger effect = lower value 1.01 | S. cerevisiae deletion strains, locus YMR129W, stronger effect = lower value 1.02 | S. cerevisiae deletion strains, locus YMR205C, strain PFK2, stronger effect = lower value 0.99 | S. cerevisiae deletion strains, locus YMR223W, strain ubp8, stronger effect = lower value 1.03 | S. cerevisiae deletion strains, locus YMR231W, strain pep5, stronger effect = lower value 1.01 | S. cerevisiae deletion strains, locus YMR307W, strain GAS1, stronger effect = lower value 1.02 | S. cerevisiae deletion strains, locus YNL067W, strain RPL9B, stronger effect = lower value 0.986 | S. cerevisiae deletion strains, locus YNL071W, strain lat1, stronger effect = lower value 0.955 | S. cerevisiae deletion strains, locus YNL183C, strain NPR1, stronger effect = lower value 0.937 | S. cerevisiae deletion strains, locus YNL209W, strain ssb2, stronger effect = lower value 1.01 | S. cerevisiae deletion strains, locus YNL233W, strain BNI4, stronger effect = lower value 0.977 | S. cerevisiae deletion strains, locus YNL248C, strain rpa49, stronger effect = lower value 1.03 | S. cerevisiae deletion strains, locus YNL250W, strain rad50, stronger effect = lower value 1.05 | S. cerevisiae deletion strains, locus YNL271C, strain bni1, stronger effect = lower value 1.01 | S. cerevisiae deletion strains, locus YNL298W, strain CLA4, stronger effect = lower value 1.02 | S. cerevisiae deletion strains, locus YNL307C, strain MCK1, stronger effect = lower value 1 | S. cerevisiae deletion strains, locus YNL322C, strain KRE1 (second series), stronger effect = lower value 1.01 | S. cerevisiae deletion strains, locus YNR049C, strain mso1, stronger effect = lower value 1.01 | S. cerevisiae deletion strains, locus YNR052C, strain pop2, stronger effect = lower value 1 | S. cerevisiae deletion strains, locus YOL006C, strain TOP1, stronger effect = lower value 0.92 | S. cerevisiae deletion strains, locus YOL012C, strain htz1 1.11 | S. cerevisiae deletion strains, locus YOL147C, strain pex11, stronger effect = lower value 1.01 | S. cerevisiae deletion strains, locus YOR001W, strain rrp6, stronger effect = lower value 1.01 | S. cerevisiae deletion strains, locus YOR061W, strain CKA2, stronger effect = lower value 1 | S. cerevisiae deletion strains, locus YOR069W, strain VPS5, stronger effect = lower value 1.01 | S. cerevisiae deletion strains, locus YOR070C, strain gyp1, stronger effect = lower value 1 | S. cerevisiae deletion strains, locus YOR080W, strain dia2, stronger effect = lower value 1.02 | S. cerevisiae deletion strains, locus YOR083W, strain WHI5, stronger effect = lower value 1.02 | S. cerevisiae deletion strains, locus YOR106W, strain vam3, stronger effect = lower value 1.03 | S. cerevisiae deletion strains, locus YOR136W, strain idh2, stronger effect = lower value 1.02 | S. cerevisiae deletion strains, locus YOR144C, strain elg1, stronger effect = lower value 1 | S. cerevisiae deletion strains, locus YOR184W, strain ser1, stronger effect = lower value 1.01 | S. cerevisiae deletion strains, locus YOR231W, strain MKK1, stronger effect = lower value 0.988 | S. cerevisiae deletion strains, locus YOR265W, strain rbl2, stronger effect = lower value 1.01 | S. cerevisiae deletion strains, locus YOR270C, strain vph1, stronger effect = lower value 1.01 | S. cerevisiae deletion strains, locus YOR290C, strain snf2, stronger effect = lower value 1.01 | S. cerevisiae deletion strains, locus YOR316C, strain cot1, stronger effect = lower value 0.994 | S. cerevisiae deletion strains, locus YPL051W, strain arl3, stronger effect = lower value 1.01 | S. cerevisiae deletion strains, locus YPL055C, strain LGE1, stronger effect = lower value 0.988 | S. cerevisiae deletion strains, locus YPL078C, strain atp4, stronger effect = lower value 1.01 | S. cerevisiae deletion strains, locus YPL106C, strain sse1, stronger effect = lower value 1.04 | S. cerevisiae deletion strains, locus YPL240C, strain hsp82, stronger effect = lower value 1.01 | S. cerevisiae deletion strains, locus YPL241C, strain CIN2, stronger effect = lower value 1 | S. cerevisiae deletion strains, locus YPL256C, strain CLN2, stronger effect = lower value 0.994 | S. cerevisiae deletion strains, locus YPR119W, strain clb2, stronger effect = lower value 0.989 | S. cerevisiae deletion strains, locus YPR141C, strain kar3, stronger effect = lower value 1.01 | S. cerevisiae deletion strains, locus YPR163C, strain tif3, stronger effect = lower value 1 | S. cerevisiae deletion strains, locus YPR167C, strain met16, stronger effect = lower value 1.01 | S. cerevisiae deletion strains, strain wtn01, stronger effect = lower value 1.02 | S. cerevisiae strains, strain wild type, stronger effect = lower value 1.01
